Rows were chosen to be rich in hits. Some 2.9% of all compounds tested hit in one or more screens of this group.
ADAM17 inh = ADAM17 inhibitors, primary screen, biochemical, QFRET | recombinant ADAM17, EDANS/DABCYL FRET peptide cleavage | inhibition, % at 6.95 µM | 370,000 compounds, 0.83% hits;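 active = inhibition above the mean of compounds lying between control limits plus 3 SD, set per campaign, cut at about 8.5% in these data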
PLCb3 inh = human PLC-beta3 inhibitors, primary screen, biochemical, fluorescence. AID 720704, 2013. 1-phosphatidylinositol 4,5-bisphosphate phosphodiesterase beta-3 (Homo sapiens), Q01970. 370,000 compounds, 0.18% hits. inhibition, % at 12.2 µM. Purified PLC-beta3, fluorogenic substrate
proKLK7 act = proKLK7 zymogen activators, primary screen, biochemical, fluorescence intensity; activation, % at 7 µM; Kallikrein-7 (Homo sapiens), P49862; purified proKLK7, EDANS-DABCYL substrate fluorescence; 100% is mature enzyme control, 0% vehicle; 370,000 compounds, 0.9% hits; AID 652039, 2013;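 active = activation above the mean of all tested compounds plus 3 SD, computed per campaign excluding outliers beyond control limits, cut at about 13% in these data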
Target sequence (P49862 whole entry, looked up): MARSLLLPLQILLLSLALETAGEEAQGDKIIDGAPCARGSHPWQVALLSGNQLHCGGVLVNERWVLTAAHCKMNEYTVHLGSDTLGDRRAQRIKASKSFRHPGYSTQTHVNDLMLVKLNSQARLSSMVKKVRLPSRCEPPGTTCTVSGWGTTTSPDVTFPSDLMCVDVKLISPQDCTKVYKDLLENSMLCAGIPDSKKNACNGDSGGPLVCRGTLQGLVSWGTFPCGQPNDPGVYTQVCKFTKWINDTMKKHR
ADAM10 inh = human ADAM10 inhibitors, primary screen, biochemical, QFRET, HTS | inhibition, % at 7 µM | AID 720582, 2013 | Disintegrin and metalloproteinase domain-containing protein 10 (Homo sapiens), O14672 | recombinant ADAM10, EDANS/DABCYL FRET peptide cleavage, 3 h | 370,000 compounds, 0.62% hits;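 active = inhibition above a per-campaign cutoff equal to the mean of compounds falling between control-based bounds plus 3 SD, cut at about 20% in these data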
PLCg1 inh = PLC-gamma1 enzyme inhibitors, primary screen, biochemical, fluorescence, purified enzyme; 1-phosphatidylinositol 4,5-bisphosphate phosphodiesterase gamma-1 (Homo sapiens), P19174; fluorogenic substrate; 370,000 compounds, 0.84% hits; inhibition, % at 12.2 µM; in the data active = inhibition above about 9.5%
PLCg1 ctr = PLC-gamma1 enzyme inhibitors, counter-screen for PLC-beta3 inhibitor project, biochemical, fluorescence; shares compounds with PLCg1 inh; purified PLC-gamma1, fluorogenic substrate; inhibition, % at 12.3 µM; 3,300 compounds, 3.1% hits; AID 743258, 2014; in the data active = inhibition above about 9.5%
PLCb3 confirm = PLC-beta3 inhibitor confirmation, biochemical, fluorescence, purified enzyme; inhibition, % at 12.3 µM; shares compounds with PLCg1 inh; AID 743261, 2014; 3,300 compounds, 1% hits; fluorogenic substrate fluorescence
Of the large screens only hits and unclear results are named; the others gave an inactive call (follow-up assays come after a bar, where shown). Rule as the data show it, unless noted: active = inhibition above about 11%; inactive = the rest.

CC(=O)NC1CC(C)(C)N(OC(C)=O)C(C)(C)C1	PLCg1 inh 10 | PLCg1 ctr inactive | PLCb3 confirm inactive
Cc1c2cnn(CC(=O)NCCN3CCOCC3)c(=O)c2c(C)n1Cc1ccccc1F	none
O=C(Nc1ccc(Cl)cc1F)c1cc(S(=O)(=O)N2CCCCC2)ccc1F	PLCg1 inh 12 | PLCg1 ctr inactive | PLCb3 confirm inactive
CCCCNc1c(-c2cccc(-c3cc(C(C)=O)cs3)c2)nc2ccc(C)cn12	PLCg1 inh 9.7 | PLCg1 ctr inactive | PLCb3 confirm inactive
O=C(c1ccccc1)c1ccc(OCC(O)CNCc2ccc(Cl)cc2)cc1 (stereo not given)	PLCg1 inh 12 | PLCg1 ctr inactive | PLCb3 confirm inactive
Cc1ccc(NC(=S)NNc2ccc([N+](=O)[O-])cc2S(=O)(=O)Nc2ccccc2C(=O)O)cc1C	none
CN(C)[C@H]1CCN(c2cccc3c2S(=O)(=O)N(C2CC2)CCCO3)C1	none
Oc1ccc(C[C@@H]2CNCCN2CCCCC2CCCCC2)cc1	PLCb3 inh 14 | PLCg1 ctr inactive | PLCb3 confirm inactive
N#Cc1cccc(-n2cc(COC(=O)NCCc3ccccc3)nn2)c1	none
CCN1C(=O)/C(=C2\SC(=S)N(c3c(C)n(C)n(-c4ccccc4)c3=O)C2=O)c2ccccc21	PLCb3 inh 11 | PLCg1 ctr inactive | PLCb3 confirm inactive
CN(c1ccccc1C(=O)Nc1cccc([N+](=O)[O-])c1)S(C)(=O)=O	PLCg1 inh 9.9 | PLCg1 ctr inactive | PLCb3 confirm inactive
CCOc1cc(CN2CCN(c3cccc(C(F)(F)F)c3)CC2)ccc1O	PLCg1 inh 9.7 | PLCg1 ctr inactive | PLCb3 confirm inactive
CS(=O)(=O)N1CCN(c2ccccc2NC(=S)NC(=O)c2ccccc2[N+](=O)[O-])CC1	PLCg1 inh 9.9 | PLCg1 ctr inactive | PLCb3 confirm inactive
O=S(=O)(N1CCOCC1)N1CCCN(S(=O)(=O)N2CCOCC2)CC1	PLCg1 inh 11 | PLCg1 ctr inactive | PLCb3 confirm inactive
N#Cc1ccc(S(=O)(=O)N2CCN(CC(=O)Nc3ccccc3C(=O)NC3CC3)CC2)cc1	PLCg1 inh 9.7 | PLCg1 ctr inactive | PLCb3 confirm inactive
O=C(Nc1ccc(Cl)c([N+](=O)[O-])c1)c1ccncc1	PLCg1 inh 11 | PLCg1 ctr inactive | PLCb3 confirm inactive
O=C(c1cn(-c2ccccc2)nc1-c1ccccc1)N1CCOCC1	none
CSc1ccc(NC(=O)C2(C)CCN2C(=O)Cc2ccc(C(C)(C)C)cc2)cc1 (stereo not given)	none
CN(C(=O)COC(=O)C1CCN(S(=O)(=O)c2ccc3c(c2)OCCO3)CC1)C1CCS(=O)(=O)C1 (stereo not given)	PLCg1 inh 14 | PLCg1 ctr inactive | PLCb3 confirm inactive
O=C(O)c1cccc(N2C(=O)CSC2c2ccccc2)c1 (stereo not given)	none
Cc1ccc(S(=O)(=O)NC(=S)c2ccccc2)cc1	none
CCCCCC(=O)Nc1ccc(N2CCN(S(C)(=O)=O)CC2)cc1	PLCg1 inh 9.7 | PLCg1 ctr inactive | PLCb3 confirm inactive
Cc1cc(Cl)ccc1OCC(=O)NCCCCc1ccccc1	none
NC1(CO)COC(c2ccccc2)OC1 (stereo not given)	PLCb3 inh 11.8 | PLCg1 ctr inactive | PLCb3 confirm inactive
Cc1cc(Cl)c(S(=O)(=O)N2CCCC2)cc1OCC(=O)NC1CCCCC1	PLCb3 inh 12 | PLCg1 ctr inactive | PLCb3 confirm inactive
C=CS(=O)(=O)N(Cc1nnn(Cc2ccccc2)c1Br)[C@@H](CC(C)C)C(=O)OC	none
COC(=O)[C@]12C[C@H](CC(=O)N3CCC(c4ccccc4)CC3)C(=O)N(Cc3ccco3)C1=C[C@H](COCc1ccccc1)O[C@@H]2C	none
O=c1c2ccc(Cl)cc2[nH]c(=S)n1CCCN1CCOCC1	PLCb3 inh 12 | PLCg1 ctr inactive | PLCb3 confirm inactive
O=C(Nc1ccc([N+](=O)[O-])cc1)c1ccccc1F	none

Bioassay records: PubChem BioAssay, The Scripps Research Institute Molecular Screening Center
